From PubChem
Compounds with a hit are over-represented: about 19% of the library has one in this group of screens.
Shiga toxin inh = A qHTS for Small Molecule Inhibitors of Shiga Toxin | Vero cells, Shiga toxin protein synthesis inhibition reporter | inhibition, % at 38.7 µM | 290,000 compounds, 9.2% hits; in the data active = inhibition mostly above about 28%, no sharp cut-off; inactive = mostly below about 43%; note: 0% is about no effect
Pf growth 48h = Primary qHTS for delayed death inhibitors of the malarial parasite plastid, 48 hour incubation. P. falciparum luciferase growth in erythrocytes, 48 h. Potency, µM (titrated, usually from 28.7 µM), without a hit: at the top dose activity change, negative = inhibition, actives largely listed as inhibitors. 310,000 compounds, 5.9% hits; note: potency is the fitted concentration of half-maximal effect; % is set by controls: 0 for no effect and ±100 for the full control effect
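Luciferase-expressing parasites in RBCs, 2% Hct / 0.1% parasitemia final; RPMI 1640 + 0.5% Albumax; 37 C, 5% CO2, one generation; luminescence read-out, lower signal = inhibition.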
Pf growth 96h = Primary qHTS for delayed death inhibitors of the malarial parasite plastid, 96 hour incubation; P. falciparum luciferase reporter growth, 96 h; Potency, µM (titrated, usually from 28.7 µM), for inactives: at the highest dose activity change, negative = inhibition, hits mostly inhibitors; 320,000 compounds, 6.9% hits; note: potency is the fitted concentration of half-maximal effect; % is set by controls: 0 for no effect and ±100 for the full control effect
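Cell-based qHTS: luciferase-tagged P. falciparum in erythrocytes (2% hematocrit, 0.05% parasitemia final) incubated with compounds for 96 hours, 37 C, 5% CO2; luciferase detection reagent then added and luminescence measured.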
Cycloheximide cs = Cycloheximide Counterscreen for Small Molecule Inhibitors of Shiga Toxin. max response, %. cell reporter, cycloheximide protein synthesis inhibition counterscreen. 300,000 compounds, 12% hits; in the data active = max response mostly above about 13%, no sharp cut-off; inactive = mostly below about 14%; note: read at 38.3 µM for the half of the compounds with a filed dose; 0% is about no effect
MARV entry inh = qHTS for inhibitors of binding or entry into cells for Marburg Virus; 300,000 compounds, 1.8% hits; AID 540276, 2011; Potency, µM (doses to about 37.8 µM), inactives show top-dose activity change, negative = inhibition, actives largely listed as inhibitors; Marburg virus pseudotyped entry inhibition, cell reporter; calls by dose curve; tested in HEK293 cells; note: potency is the fitted concentration of half-maximal effect; % is set by controls: 0 for no effect and ±100 for the full control effect
LASV entry inh = qHTS for Inhibitors of binding or entry into cells for Lassa Virus; Lassa virus pseudotype entry inhibition, cell reporter; Potency, µM (doses to about 37.9 µM), for inactives: at the highest dose activity change, negative = inhibition, usual class: inhibitors; 300,000 compounds, 1.2% hits; AID 540256, 2011; calls by dose curve; tested in HEK293 cells; note: potency is the fitted concentration of half-maximal effect; % is set by controls: 0 for no effect and ±100 for the full control effect; nearly all actives have a fitted effect of over 50% in size
Starred values were filed as active, the others as inactive; [ ] = dose if it differs, or a comment. Unless noted, calls come from the whole dose curve; as a rule, active = well fitted inhibition curve with a large enough effect; inconclusive = small, poorly fitted or top-dose-only effect, or another doubt; inactive = no such curve, though single readings can be large or run the other way.

`Cc1ccc(NCC(=O)N/N=C\c2cccc(O)c2)cc1` gave Shiga toxin inh 28.9, Pf growth 48h 8.9%, Pf growth 96h 11.5% and Cycloheximide cs 17.7*.
`CC1Cc2cc(S(=O)(=O)CCC(=O)Nc3ccccc3F)ccc2N1C(=O)C1CC1` (configuration not stated) gave LASV entry inh -11.5%[46.1 µM].
Screening Cc1ccccc1OCc1nc2ccccc2c(=O)n1N returned Shiga toxin inh 40.9, Pf growth 96h 45.9%, Cycloheximide cs 30.7*, MARV entry inh 4.9%[46.1 µM] and LASV entry inh 26.9%.
`CN(C)c1ccc(NC(=O)CSCc2nc3c(nnn3Cc3ccc(F)cc3)c(=O)[nH]2)cc1` gave Shiga toxin inh 15.1, Pf growth 48h -23.0%, Pf growth 96h 8.28µM*, Cycloheximide cs 8.3, MARV entry inh 6.9% and LASV entry inh 8.7%.
`Cc1nnsc1C(=O)Nc1ccc(Cl)cc1Cl` gave Shiga toxin inh -12.1, Pf growth 48h 3.9%, Pf growth 96h 0.0%, Cycloheximide cs -0.6, MARV entry inh inconclusive and LASV entry inh 4.1%.
`O=C(NCCOc1ccccc1)c1cncc(Br)c1` gave Shiga toxin inh 78.4*, Pf growth 96h 120.7%, Cycloheximide cs 44.9*, MARV entry inh 9.4% and LASV entry inh 7.9%.
`CCN1CCN(C(=O)C(C)Oc2ccc(S(=O)(=O)N3CCCC3)cc2C(N)=O)CC1` (configuration not stated) gave Pf growth 48h -15.6% and Pf growth 96h inconclusive.
For COc1ccc(C2=NOC(CNC(N)=S)C2)cc1 (configuration not stated) the results were Shiga toxin inh 57.2*, Pf growth 48h inactive, Pf growth 96h 2.62µM* and Cycloheximide cs 35.8*.
For CCCCOc1ccc(C(=O)Oc2cc(C)[nH]c(=O)c2[N+](=O)[O-])cc1 the results were Shiga toxin inh 26.6, Pf growth 48h -12.4%, Pf growth 96h -23.4% and Cycloheximide cs -1.5.
`CCOC(=O)C(/C(N)=N/C(=O)Nc1ccccc1)=C(\C)O` gave Shiga toxin inh -10.0, Pf growth 48h -5.1%, Pf growth 96h 9.28µM*, Cycloheximide cs 1.5, MARV entry inh inconclusive and LASV entry inh 12.0%.
For CCOc1ccc(CCNC(=O)CCc2nnc3ccc(N4CCCCC4)nn23)cc1OCC the results were Shiga toxin inh 6.5, Pf growth 48h inconclusive, Pf growth 96h 5.22µM* and Cycloheximide cs -2.5.
Screening Cc1ccc(CSc2ncnc3c2cnn3-c2ccc(C)cc2)cc1 returned Shiga toxin inh 7.8, Pf growth 48h 154.8%, Pf growth 96h 158.4%, Cycloheximide cs 15.3*, MARV entry inh inconclusive and LASV entry inh 7.2%.
Screening C=CCNC(=S)N1CCC(C(=O)c2ccc(Cl)cc2)CC1 returned Shiga toxin inh 11.1, Pf growth 48h 0.0%, Pf growth 96h 9.28µM* and Cycloheximide cs -1.6.
For O=C(NCCCN1CCCCCC1)c1ccc2c(Cl)c3c(nc2c1)CCCC3 the results were Shiga toxin inh -15.8, Pf growth 48h inconclusive, Pf growth 96h 46.8%, Cycloheximide cs -2.6, MARV entry inh inconclusive and LASV entry inh inconclusive.
`Cc1nn(CC(=O)N2CCN(c3ccccc3)CC2)c(=O)c2ccccc12` gave Pf growth 48h 22.7%, Pf growth 96h -18.9% and Cycloheximide cs -1.3.
Screening Cc1ccc(S(=O)(=O)NCc2ccccn2)cc1C returned Shiga toxin inh -1.8, Pf growth 48h -21.8%, Pf growth 96h inconclusive and Cycloheximide cs -3.3.
Screening Cc1cc(C)c(C(=O)CN2C(=O)NC3(CCCCCC3)C2=O)cc1C returned Shiga toxin inh 40.8*, Pf growth 48h 6.1%, Pf growth 96h 62.4%, Cycloheximide cs 53.2*, MARV entry inh 14.5%[46.1 µM] and LASV entry inh 3.9%[46.1 µM].
For Cc1c(C)n(C)c2ccc(C(=O)NCCCN3CCN(c4ccccc4F)CC3)cc12 the results were Shiga toxin inh -4.7, Pf growth 48h 10.4µM*, Pf growth 96h -20.1%, Cycloheximide cs -4.2, MARV entry inh inconclusive and LASV entry inh inconclusive.
`COc1ccc(/C=N/NC(=O)c2sc(C)nc2C)cc1` gave Shiga toxin inh 16.0, Pf growth 48h 18.2%, Pf growth 96h 20.6%, Cycloheximide cs 11.3, MARV entry inh -12.2%[46.1 µM] and LASV entry inh inconclusive.
